Reference: the supplement of paper PMC13380429

Test system: Vero E6 infected with SARS-CoV-2
Assay: inhibition of SARS-CoV-2 cytopathic effect; higher = more antiviral protection, active = above 15
Conditions: 8.33 nM; 48 h

Structure (SMILES)	inhibition of SARS-CoV-2 cytopathic effect
CN1C2C=C(c3sccc3Br)CC1CC2 (stereo not given)	-2.54% (inactive)
O=C(Cc1ccc(Cl)c(Cl)c1)N1CCCC[C@@H]1CN1CCCC1	2.64% (inactive)
CCOC(=O)N1CCC(=C2c3ccc(Cl)cc3CCc3cccnc32)CC1 [loratadine]	0.5% (inactive)
NS(=O)(=O)c1ccc(-n2nc(C(F)(F)F)cc2-c2ccc(Cl)cc2)cc1	3.82% (inactive)
CC(C)OC(=O)C(C)(C)Oc1ccc(C(=O)c2ccc(Cl)cc2)cc1 [fenofibrate]	5.16% (inactive)
COC(=O)C1=C(C)NC(C)=C([N+](=O)[O-])[C@@H]1c1ccccc1C(F)(F)F (racemic)	-0.15% (inactive)
Nc1cc(Cl)c(N=C2NCCN2)c(Cl)c1 [apraclonidine]	1.32% (inactive)
N[C@@H](Cc1cc(-c2ccc(Cl)cc2Cl)cc(CP(=O)(O)O)c1O)C(=O)O	2.24% (inactive)
COc1cc(N)c(Cl)cc1C(=O)OCCN1CCCCC1	2.09% (inactive)
O=C1C=C2C=C[C@@H]3C[C@@]2(O1)[C@H]1CCCCN31 [securinine]	3.64% (inactive)
CN1CCN(CCCN2c3ccccc3Sc3ccc(Cl)cc32)CC1 [prochlorperazine]	0.64% (inactive)
Nc1cccc2c(=O)[nH][nH]c(=O)c12 [monosodium-alpha-luminol]	0.14% (inactive)
Cc1c(O)c(=O)n(-c2ccccc2)n1C [4-hydroxy-phenazone]	0.39% (inactive)
CCn1cc(-c2cccc(C(F)(F)F)c2)c2sc(C(=N)NC3CCS(=O)(=O)CC3)cc2c1=O	3.81% (inactive)
CC(C)(C)NCC(O)c1ccc(O)c(CO)c1 (stereo not given) [albuterol]	-2.63% (inactive)
C[C@H]1CC[C@H](n2c3cnccc3c3cnc(Nc4ccc5c(n4)CCN(C(=O)CO)C5)nc32)CC1	-0.1% (inactive)
CC[C@H](C)C(=O)O[C@H]1C[C@@H](C)C=C2C=C[C@H](C)[C@H](CC[C@@H]3C[C@@H](O)CC(=O)O3)[C@H]21 [lovastatin]	4.16% (inactive)
O=C(OCC(COC(=O)c1cccnc1)(COC(=O)c1cccnc1)COC(=O)c1cccnc1)c1cccnc1 [niceritrol]	-0.29% (inactive)
CN(C)CCC=C1c2ccccc2CCc2ccccc21 [amitriptyline]	-0.51% (inactive)
COc1cccc(OC)c1C(=O)N[C@@H]1C(=O)N2[C@@H]1SC(C)(C)[C@@H]2C(=O)O [methicillin]	1.78% (inactive)

Structure (SMILES)	inhibition of SARS-CoV-2 cytopathic effect
OC[C@H]1O[C@H](O[C@H]2O[C@H](CO)[C@@H](O)[C@H](O)[C@H]2O)[C@H](O)[C@@H](O)[C@@H]1O [cabaletta]	3.4% (inactive)
CC/C(=C(/c1ccc(/C=C/C(=O)O)cc1)c1ccc2[nH]ncc2c1)c1ccc(F)cc1Cl	-1.18% (inactive)
O=C(NC1CCN(CCCCC2(C(=O)NCC(F)(F)F)c3ccccc3-c3ccccc32)CC1)c1ccccc1-c1ccc(C(F)(F)F)cc1 [lomitapide]	-1.36% (inactive)
COC(=O)N1CC[C@@H]2[C@H]1CCC[C@@]2(O)C#Cc1cccc(C)c1 [mavoglurant]	-0.18% (inactive)
Cc1ccc(C(=O)Nc2cccc(C(F)(F)F)c2)cc1Nc1nc(-c2cccnc2)nc2c1cnn2C	0.17% (inactive)
CCCCOC(=O)c1cc2c(cn1)[nH]c1ccccc12 [beta-CCB]	-1.62% (inactive)
Cc1c(F)cc(C(=O)NC2CC2)cc1-c1ccc(C(=O)NCC(C)(C)C)cn1 [losmapimod]	0.27% (inactive)
C[C@@H](CN)CC(=O)O [3-methyl-GABA]	0.52% (inactive)
CC1=CC(=C(c2ccc(N)cc2)c2ccc(N)cc2)C=CC1=N [basic-fuchsin]	0.35% (inactive)
C=C1CCN([C@H](C)[C@](O)(Cn2cncn2)c2ccc(F)cc2F)CC1 [efinaconazole]	1.69% (inactive)
CCN(Cc1ccc(Cl)nc1)/C(=C/[N+](=O)[O-])NC [nitenpyram]	-0.17% (inactive)
O=c1[nH]c2ccccc2n1CCCN1CCN(C(c2ccccc2)c2ccccc2)CC1 [oxatomide]	2.61% (inactive)
CCc1ccccc1OC[C@@H](O)CN[C@H]1CCCc2ccccc21	-0.44% (inactive)
CCCC(=O)Nc1ncnc2c1ncn2[C@@H]1O[C@@H]2COP(=O)(O)O[C@H]2[C@H]1OC(=O)CCC [bucladesine]	-3.37% (inactive)
Sc1ncnc2nc[nH]c12 [mercaptopurine]	1.59% (inactive)
CC(C)(C)NCC(O)c1cc(O)cc(O)c1 (stereo not given)	-0.61% (inactive)
Cc1cc(OCC(=O)O)cc(C)c1Cc1ccc(O)c(C(C)C)c1 [sobetirome]	-0.19% (inactive)
O=C(Nc1ccccc1F)N[C@H]1N=C(c2ccccc2)c2ccccc2NC1=O	0.41% (inactive)
C[C@H](Cc1cc2c(c(C(N)=O)c1)N(CCCO)CC2)NCCOc1ccccc1OCC(F)(F)F [silodosin]	-1.05% (inactive)
Cn1cc(-c2ccc3nnc(C(F)(F)c4ccc5ncccc5c4)n3n2)cn1	2.96% (inactive)
